According to ChEMBL document CHEMBL1157539, “Thousands of chemical starting points for antimalarial lead identification” (Nature, 2010):

test system: HepG2; assay: GSK_TCMDC: Percent inhibition of human HepG2 cell line. Test compounds present at 10uM.; assay type: functional

| SMILES | Inhibition |
| --- | --- |
| O=[N+]([O-])c1ccc(Nc2nc(N/N=C/c3cc(Cl)cc(Cl)c3O)nc(Nc3ccccc3)n2)cc1 | 29% |
| O=C(Nc1ccccc1)NC1CCN(CCC2(c3ccc(Cl)c(Cl)c3)COCN(C(=O)c3ccccc3)C2)C1 (stereo not drawn) | 23% |
| COc1ccc(Cl)cc1N1CCN(CCCNC(=O)c2ccc(-c3nc4cnccc4[nH]3)c(Br)c2)CC1 | 5% |
| FC(F)(F)c1cccc(Nc2nc3nonc3nc2NC2C3CC4CC(C3)CC2C4)c1 (stereo not drawn) | 72% |
| O=C(NCCCCN1CCC(c2c[nH]c3ccccc23)CC1)c1sc(-c2ccc(C(F)(F)F)cc2)nc1CO | 34% |
| CO/C(=C\C=C\c1cc2cc(Cl)c(Cl)cc2[nH]1)C(=O)NCCCN1CCCC[C@@H]1C | 33% |
| Cc1cc(C)n2nc(C(=O)Nc3cc(C(F)(F)F)ccc3N3CCOCC3)nc2n1 | 2% |
| CC(C)c1ccc(CN2CCCCC(NC(=O)c3cc(-c4cccc(F)c4)cs3)C2)cc1.O=C(O)C(F)(F)F (stereo not drawn) | 6% |
| Cc1nn(-c2ccnc3cc(Cl)ccc23)c(C)c1C(=O)NCc1cc(Cl)cc(Cl)c1 | 0% |
| COc1ccccc1N1CCN(CCCCNC(=O)c2ccc(NC(=O)c3cc4ccccc4o3)cc2)CC1 | 9% |
| Cc1ccc(C(=O)Cn2nc(-c3ccc(C)c(S(=O)(=O)N4CCCCC4)c3)ccc2=O)cc1 | 6% |
| O=C(Nc1ccc(-c2nc3cc4ccccc4cc3[nH]2)cc1)c1cccc(Br)c1 | 50% |
| CN(C)c1nc2cc(-n3cnc4cc(-c5ccc(Cl)cc5)sc4c3=O)ccc2n1CCCN1CCCCC1.O=C(O)C(F)(F)F | 55% |
| O=C(Nc1ccc(N2CCN(C(=O)/C=C/c3ccccc3)CC2)c(Cl)c1)c1ccc([N+](=O)[O-])o1 | 98% |
| CN(c1ccc(F)cc1)S(=O)(=O)c1ccc(Cl)c(C(=O)Nc2cccc(C#N)c2)c1 | 5% |
| O=C(C=Cc1ccc(Cl)c(Cl)c1)NCCCCCN1CCC(CCCNS(=O)(=O)c2cccc(C(F)(F)F)c2)CC1 | 99% |
| Cc1cc(NC(=O)c2coc3cc(F)c(N4CC(C)N(C)C(C)C4)cc23)cnc1-c1ccc(C#N)cc1.Cl (stereo not drawn) | 35% |
| COc1cc2nc(Nc3ccc4c(ccn4Cc4ccccc4)c3)nc(Nc3ccc4c(ccn4Cc4ccccc4)c3)c2cc1OC | 0% |
| Cl.O=C(CNC1=NCCN1)Nc1ccc(NC(=O)Nc2ccc(NC(=O)CNC3=NCCN3)cc2)cc1 | 0% |
| CC(C)(C)c1ccc(CN(C[C@@H](O)CNS(=O)(=O)c2cc(Cl)cc(Cl)c2)C(C)(C)C)cc1.Cl | 74% |
| COc1ccc2nc(-c3cc(-c4ccc(NC(C)=O)cc4)cnc3N)[nH]c2c1 | 55% |
| Cc1nc(N)nc(N)c1-c1ccc(Cl)cc1 | 15% |
| O=C(c1cnn(-c2ccccc2)c1C(F)(F)F)N1CCN(c2ccnc3cc(Cl)ccc23)CC1 | 34% |
| O=C(Nc1ccc(F)cc1F)NC1CCN(c2ccnc3cc(Cl)ccc23)C1.O=C(O)C(F)(F)F (stereo not drawn) | 25% |
| FC(F)(F)c1ccc2[nH]c(-c3ccc(-c4cccc(CNCc5cnn(-c6ccccc6)n5)c4)s3)nc2c1.O=C(O)C(F)(F)F | 38% |
| O=C(Nc1ccc(-c2nc3ccccc3[nH]2)cc1)C1CCN(Cc2ccccc2)CC1 | 12% |
| O=C(O)C(F)(F)F.Oc1ccc(CCNc2nc(NCc3ccccc3-c3ccc(C(F)(F)F)cc3)nc(NC3CCNCC3)n2)cc1 | 12% |
| CON=Cc1sc(CNCCCN=c2cc(O)c3ccccc3[nH]2)c(C)c1Br.Cl | 0% |
